Results reported in PubChem BioAssay (NCATS).
Inconclusive results are not listed. Calls of active or inactive are those of the source. Unless noted, the call rests on the fitted dose curve; in most records, active means well fitted inhibition curve with a large enough effect; inconclusive means small, poorly fitted or top-dose-only effect; inactive means no such curve, though single readings can be large or run the other way.

Key:
[1] = qHTS assay for measurement of the activity of small molecule inhibitors on Zika virus induced Caspase-3 activity in human iPSC derived neural progenitor cells (hNPCs) (AID 1224857); details: hNPCs ZIKV-induced caspase-3/7, Caspase-Glo luminescence, 6 h; series mostly up to 45.7 µM; further: nearly all actives have a fitted effect of over 65% in size
In short: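 After overnight (16–20 h) culture at 350 cells/well, hNPCs get compound, then ZIKV 2 FFU/cell one hour later. Six hours on, Caspase-Glo 3/7 is added and luminescence measured.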

[2] = qHTS assay for measurement of the activity of small molecule inhibitors on Zika virus induced Caspase-3 activity in human astrocytoma cells (AID 1224859); details: SNB-19 ZIKV-induced caspase-3/7, luminescence, 6 h; series mostly up to 45.7 µM
In short: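 Inhibition of Zika-induced caspase-3/7 activity: SNB-19 cells, 1 h compound pretreatment, ZIKV 2 FFU/cell for 6 h at 37 C, Caspase-Glo luminescence read-out.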

[3] = target: Atrial natriuretic peptide receptor 1 (Homo sapiens) (UniProt P16066); test: Natriuretic polypeptide receptor (hNpr1) antagonism - Pilot screen (AID 1347049; calls by dose curve;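 further: agonist-evoked cGMP luminescence read 20 min after hNppA addition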; further: potency means the concentration at half of the fitted maximal effect); details: hNpr1 cells, antagonist mode cGMP read-out; series mostly up to 57.5 µM
In short: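 Readout is cGMP-driven firefly luciferase luminescence in HEK293 cells carrying hNpr1 and a PDE5-domain GloSensor, read before and 20 min after 0.1 nM hNppA stimulation. Cells had 2% substrate reagent for 2 h and test compound for 30 min.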

[4] = target: Atrial natriuretic peptide receptor 2 (Homo sapiens) (UniProt P20594); test: Natriuretic polypeptide receptor (hNpr2) antagonism - Pilot subtype selectivity assay (AID 1347050; calls by dose curve; further: potency means the concentration at half of the fitted maximal effect); details: NPR2-expressing cells, cGMP antagonist-mode read-out; series mostly up to 38.3 µM
In short: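 Pilot selectivity screen against hNpr2: HEK293 cGMP-sensor cells are treated with LOPAC1280 compounds, then with hNppC peptide at 1 nM final. The cGMP-driven luminescence change over 20 min at room temperature is the read-out.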

Measured: Potency

Atrial natriuretic peptide receptor 2 (Homo sapiens), sequence (P20594 whole entry, looked up): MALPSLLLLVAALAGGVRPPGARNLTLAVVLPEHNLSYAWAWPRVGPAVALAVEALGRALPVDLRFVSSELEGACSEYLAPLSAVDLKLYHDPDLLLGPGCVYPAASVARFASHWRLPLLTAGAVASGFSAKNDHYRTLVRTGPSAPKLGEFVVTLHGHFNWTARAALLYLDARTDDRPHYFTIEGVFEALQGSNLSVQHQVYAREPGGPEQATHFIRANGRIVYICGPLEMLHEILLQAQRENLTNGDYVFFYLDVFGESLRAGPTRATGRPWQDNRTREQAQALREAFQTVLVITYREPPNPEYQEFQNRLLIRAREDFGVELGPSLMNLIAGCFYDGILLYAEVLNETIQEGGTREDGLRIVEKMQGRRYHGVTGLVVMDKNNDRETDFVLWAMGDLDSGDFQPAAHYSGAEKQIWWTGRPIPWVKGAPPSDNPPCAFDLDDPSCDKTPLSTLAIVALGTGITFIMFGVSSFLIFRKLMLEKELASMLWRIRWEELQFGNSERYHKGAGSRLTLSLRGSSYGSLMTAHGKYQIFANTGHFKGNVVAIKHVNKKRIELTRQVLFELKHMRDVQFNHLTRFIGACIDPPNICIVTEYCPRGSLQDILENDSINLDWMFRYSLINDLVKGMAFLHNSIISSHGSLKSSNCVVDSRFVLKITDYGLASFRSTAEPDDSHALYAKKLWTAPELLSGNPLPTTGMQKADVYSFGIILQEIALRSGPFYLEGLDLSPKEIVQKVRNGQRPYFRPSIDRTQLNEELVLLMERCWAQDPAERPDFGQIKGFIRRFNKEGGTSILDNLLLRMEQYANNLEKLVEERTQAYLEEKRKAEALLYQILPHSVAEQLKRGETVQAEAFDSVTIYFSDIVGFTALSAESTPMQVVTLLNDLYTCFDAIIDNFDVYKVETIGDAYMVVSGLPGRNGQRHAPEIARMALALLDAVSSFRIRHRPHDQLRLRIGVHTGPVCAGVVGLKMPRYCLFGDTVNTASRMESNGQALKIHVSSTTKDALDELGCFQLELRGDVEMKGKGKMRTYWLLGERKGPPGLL
Atrial natriuretic peptide receptor 1 (Homo sapiens), sequence (P16066 whole entry, looked up): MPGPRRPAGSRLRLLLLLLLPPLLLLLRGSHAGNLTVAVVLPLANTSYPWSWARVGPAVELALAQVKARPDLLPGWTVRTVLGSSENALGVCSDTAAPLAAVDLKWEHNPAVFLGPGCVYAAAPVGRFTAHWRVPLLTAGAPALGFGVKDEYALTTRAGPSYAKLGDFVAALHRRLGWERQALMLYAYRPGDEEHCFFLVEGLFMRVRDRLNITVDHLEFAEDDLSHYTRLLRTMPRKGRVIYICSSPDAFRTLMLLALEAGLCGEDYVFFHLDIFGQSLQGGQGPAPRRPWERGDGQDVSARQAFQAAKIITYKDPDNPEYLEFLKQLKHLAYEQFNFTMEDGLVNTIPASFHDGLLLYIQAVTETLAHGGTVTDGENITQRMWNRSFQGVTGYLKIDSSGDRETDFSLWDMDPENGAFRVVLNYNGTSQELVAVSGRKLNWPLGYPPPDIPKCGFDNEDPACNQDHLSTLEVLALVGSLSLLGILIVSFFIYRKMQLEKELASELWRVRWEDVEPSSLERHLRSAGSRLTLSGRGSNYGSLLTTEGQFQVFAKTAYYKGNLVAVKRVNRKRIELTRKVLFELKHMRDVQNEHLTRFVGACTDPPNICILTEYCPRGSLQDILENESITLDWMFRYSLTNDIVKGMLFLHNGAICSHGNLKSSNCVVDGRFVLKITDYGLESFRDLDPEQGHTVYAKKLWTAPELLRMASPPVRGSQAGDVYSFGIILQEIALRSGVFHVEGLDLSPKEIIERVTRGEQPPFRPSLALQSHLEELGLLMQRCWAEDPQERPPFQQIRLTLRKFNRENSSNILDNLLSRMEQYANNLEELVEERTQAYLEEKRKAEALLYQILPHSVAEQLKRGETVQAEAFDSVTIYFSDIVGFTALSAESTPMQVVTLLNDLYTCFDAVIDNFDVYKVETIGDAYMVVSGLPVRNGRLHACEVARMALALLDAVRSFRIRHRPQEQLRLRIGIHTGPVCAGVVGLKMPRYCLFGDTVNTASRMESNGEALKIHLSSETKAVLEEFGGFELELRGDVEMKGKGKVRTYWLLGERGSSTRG

CC(=O)NNC(=O)N1Cc2ccccc2Oc2ccc(Cl)cc21
inactive: all assays above

O=C(O)C1CCNCC1
inactive: [1] | [2] | [3]

CC(=O)O[C@H]1Cc2ccccc2N(C(N)=O)c2ccccc21
inactive: all assays above

N[C@@H](CCCC(=O)O)C(=O)O
inactive: [1] | [2] | [4]

CCCN(CCc1ccccc1)C1CCc2c(O)cccc2C1 (centres undefined)
inactive: all assays above

Cc1nc(N=Nc2cc(S(=O)(=O)O)c3cc([N+](=O)[O-])cc(S(=O)(=O)O)c3c2)c(COP(=O)(O)O)c(C=O)c1O
inactive: [1] | [2] | [4]

CC1=C(C(=O)O)N2C(=O)[C@@H](NC(=O)C(N)C3=CCC=CC3)[C@H]2SC1 (some centres undefined)
inactive: all assays above

NC(N)=NC(N)=Nc1cccc(Cl)c1
inactive: all assays above

COc1cc(/C=C(\C#N)C(=O)Nc2nnc(C(F)(F)F)s2)ccc1OCc1ccc(C(F)(F)F)cc1C(F)(F)F
active: [3] 23.9 µM | [4] 16.5 µM
inactive: [1] | [2]

N#Cc1cc2nc(O)c(O)nc2cc1[N+](=O)[O-]
inactive: [1] | [2] | [4]

CCN(CC)CCCCCCCCOC(=O)c1cc(OC)c(OC)c(OC)c1
inactive: all assays above

Nc1nc2ccc(Cl)cc2c2nc(-c3ccco3)nn12
inactive: all assays above

COc1cc2c(CCNC(C)=O)c[nH]c2cc1O
inactive: all assays above

CCCn1c(=O)c(C)cn2nc(N)nc12
inactive: all assays above

CCC1(O)CC2CN(CCc3c([nH]c4ccccc34)[C@@](C(=O)OC)(c3cc4c(cc3OC)N(C)C3[C@]45CCN4CC=C[C@@](CC)([C@@H](OC(C)=O)[C@]3(O)C(=O)OC)[C@H]45)C2)C1 (some centres undefined)
inactive: all assays above

O=C(O)Cc1c[nH]c2ccc(O)cc12
inactive: [1] | [2] | [3]

CC[N+](CC)(CC)CC(=O)Nc1c(C)cccc1C
inactive: all assays above

O=C(O)CCC/C=C\C[C@@H]1[C@@H](/C=C/[C@H](O)C2Cc3ccccc3C2)[C@@H](F)C[C@@H]1O
inactive: [1] | [2] | [4]

CC(C)NCC(O)COc1ccc(CC(N)=O)cc1 (centres undefined)
inactive: [1] | [2] | [3]

NC1CCN(O)C1=O (centres undefined)
inactive: all assays above

O=C(c1ccc2c(c1)OCCO2)N1CCCCC1
inactive: all assays above

N[C@H](C(=O)O)[C@H]1C[C@@H]1C(=O)O
inactive: all assays above

CN[C@H](CC(=O)O)C(=O)O
inactive: [1] | [2] | [3]

COc1ccccc1N1CCN(CCN(C(=O)c2ccc(F)cc2)c2ccccn2)CC1
inactive: all assays above

CNCCNS(=O)(=O)c1cccc2cnccc12
inactive: all assays above

c1ccc2c(c1)CC(N1CCN(c3cccc4c3OCCO4)CC1)C2
inactive: all assays above

CCCc1c(-c2ccc(O)cc2)nn(-c2ccc(O)cc2)c1-c1ccc(O)cc1
inactive: all assays above

OC1(c2ccc(Cl)cc2)CCN(Cc2c[nH]c3ccccc23)CC1
inactive: all assays above
